Reference: ChEMBL document CHEMBL4888484, “Replenishing the malaria drug discovery pipeline: Screening and hit evaluation of the MMV Hit Generation Library 1 (HGL1) against asexual blood stage Plasmodium falciparum ,using a nano luciferase reporter read-out” (2022)
In all, about 150,000 compounds went through this assay and about 540 (0.36%) showed an effect of 50% or more. This is one part of a sample in which strong results are shown more often than they occur.

The compounds below were run on Plasmodium falciparum (assay: Primary screen in NF54 nanoGlo assay, in single point, at 2uM, 72h; a lower Z score goes with more inhibition). Conditions: timepoint 72 hour.
Type: functional, Erythrocyte
With `Cc1nnc(COc2cccc3c2OCCO3)s1` the “% Inhibition” value was -12% and the Z score was 2.16. In the case of `COc1ncnc(OC)c1CNc1cnn(C)c1`, the “% Inhibition” value is reported as 35% and the Z score is reported as -0.52. For `S=c1cc(-c2ccccc2)n(Cc2ccco2)c2c1CCCC2`, the “% Inhibition” value was 54% and the Z score was -6.88. `CCOc1cccc(-c2ccc3nc(-c4cccc(OC)c4)c(CCC(=O)NC4CC4)n3c2)c1` was tested, and the “% Inhibition” value was 4% and the Z score was -0.75. In the case of `Cc1ccc(-c2csc(-c3nc(-c4ccccc4)cs3)n2)c(C)c1`, the “% Inhibition” value is reported as 10% and the Z score is reported as -1.13. With `COc1ccc2c(c1)C(N1CCN(C(=O)CC(C)(C)C)CC1)=Nc1ccccc1O2` the “% Inhibition” value was 1% and the Z score was -0.13. `N[C@@H]1CCN(C(=O)c2cccnc2Oc2cccc(Br)c2)C1` was tested, and the “% Inhibition” value was -12% and the Z score was 1.38. In the case of `CNc1ncc(C(=O)N2CCC[C@H](C(=O)c3cc(C)c(OC)c(C)c3)C2)cn1`, the “% Inhibition” value is reported as 4% and the Z score is reported as -0.72. With `CC(=O)N1CCC(C(NC(=O)c2cccs2)C(=O)N2CCCCC2C)CC1` (stereo unspecified) the “% Inhibition” value was 4% and the Z score was -0.78. `C=CCN1C(=O)OC(C)(CCC=C(C)C)C1(C)O` (stereo unspecified) was tested, and the “% Inhibition” value was 76% and the Z score was -1.64. With `CCc1noc(C)c1C(=O)Nc1sc2c(c1C(N)=O)CCCCC2` the “% Inhibition” value was -23% and the Z score was 2.07. For `CCn1nc(C)cc1C(=O)N[C@H]1CC2(CCCCC2)Oc2ccccc21`, the “% Inhibition” value was -13% and the Z score was 1.49. `CCN(CC)c1ccc(C(=O)Nc2ccc3nc(N4CCCC4)cc(C)c3c2)cc1` was tested, and the “% Inhibition” value was 73% and the Z score was -6.69. `Cn1cnnc1CNC[C@H](O)c1ccc(Cl)cc1` was tested, and the “% Inhibition” value was -8% and the Z score was 1.54. In the case of `CCCCCc1nc([C@H](C)N2CCN(C)CC2)n(-c2cc(C)ccn2)n1`, the “% Inhibition” value is reported as -3% and the Z score is reported as 0.42. For `Cc1ccc(CNC(=O)CN2CCN(C(=O)Nc3ccc(Cl)cc3)CC2=O)o1`, the “% Inhibition” value was 7% and the Z score was -1.32. `COC(=O)c1cn(CCc2cn3ccccc3n2)cc2c(O)nnc1-2` was tested, and the “% Inhibition” value was -7% and the Z score was 0.84. For `O=C(COc1ccc(Br)cc1F)N[C@@H](C(=O)O)c1ccc(F)c(F)c1`, the “% Inhibition” value was -17% and the Z score was 2.1. `N#CC(c1nc2ccccc2s1)c1nc2ccccc2s1` was tested, and the “% Inhibition” value was 60% and the Z score was 0.46. With `Cc1[nH]ncc1CCCNCc1cccc(O)c1` the “% Inhibition” value was 39% and the Z score was -0.35. With `O=C(NCCCOCC(F)(F)F)NC1CCCC2OCCC12` (stereo unspecified) the “% Inhibition” value was -14% and the Z score was 1.44. In the case of `CS(=O)(=O)CCc1ccc(N[C@H]2CCc3ccc(F)cc32)cc1`, the “% Inhibition” value is reported as -8% and the Z score is reported as 1.03. `CN(C)c1noc(CN2CCc3c(F)cc(F)cc3C2)n1` was tested, and the “% Inhibition” value was 10% and the Z score was -0.88. In the case of `Cc1ccc(C(=O)c2nocc2C(=O)c2cccnc2)cc1`, the “% Inhibition” value is reported as 1% and the Z score is reported as -0.19. `Cc1ccn2c(CN3CCN([C@H]4CCN(Cc5ccccc5)C4)CC3)c(C)nc2c1` was tested, and the “% Inhibition” value was 57% and the Z score was -7.67. `CC(C)[C@H]1CN(C)CCN1Cc1ccc2cc(O)ccc2c1` was tested, and the “% Inhibition” value was -17% and the Z score was 2.23. With `C[C@@H](C(=O)NC(C)(C)c1noc(C(N)=O)n1)c1ccccc1` the “% Inhibition” value was 2% and the Z score was -0.23. In the case of `O=C(CC1CCC(F)(F)CC1)Nc1ccc2c(c1F)CCNC2`, the “% Inhibition” value is reported as -13% and the Z score is reported as 1.83. In the case of `COc1ccc(NC(=O)c2ccc3nn(CC(=O)Nc4ccc(F)cc4)c(=O)n3c2)cc1`, the “% Inhibition” value is reported as -26% and the Z score is reported as 2.29. In the case of `O=C(N[C@H]1CCc2cc(F)c(F)c(F)c21)N1CCn2ncnc2C1`, the “% Inhibition” value is reported as -5% and the Z score is reported as 1.12. `CCn1ccc(C(=O)N2CCc3cc4ccc3[C@@H]2c2cccc(c2)OCCCNC(=O)c2cc(ccc2O)O4)cc1=O` was tested, and the “% Inhibition” value was 7% and the Z score was -1.26. With `O=C(Cn1cc(S(=O)(=O)N2CCOCC2)ccc1=O)Nc1ccc(F)cc1Cl` the “% Inhibition” value was 4% and the Z score was -0.76. `CCc1ccc(-c2cc3n(n2)C[C@@](C)(C(=O)NC2CCCCC2)N(c2cc(C)cc(C)c2)C3=O)cc1` was tested, and the “% Inhibition” value was 71% and the Z score was -11.34. For `CC1(C)NC(=O)N(CC(=O)N2CCC[C@H]2c2ccc3c(c2)OCCCO3)C1=O`, the “% Inhibition” value was -13% and the Z score was 1.7. In the case of `Nc1ncnc(NCCc2ccccc2)n1`, the “% Inhibition” value is reported as 2% and the Z score is reported as -0.24. In the case of `Cc1csc(NC(=O)c2cc(-c3ccccc3)on2)n1`, the “% Inhibition” value is reported as -6% and the Z score is reported as 1.01. For `Nc1c(-c2nc3ccccc3[nH]2)c2nc3ccccc3nc2n1Cc1ccccc1F`, the “% Inhibition” value was 78% and the Z score was -5.76. In the case of `Cc1cccc(N2C(=O)C3C4C=CC(C4=C4CCCCC4)C3C2=O)c1` (stereo unspecified), the “% Inhibition” value is reported as 0% and the Z score is reported as 0.03. With `COc1ccc(CN(Cc2ccncc2)CC2CCN(C3CCN(C)CC3)CC2)c(F)c1` the “% Inhibition” value was 88% and the Z score was -10.13. In the case of `CCN(Cc1nc(C(N)=O)no1)Cc1c(F)cccc1Cl`, the “% Inhibition” value is reported as -6% and the Z score is reported as 1.04. `Oc1nc(-c2cccc(C(F)(F)F)c2)sc1-c1ccccc1` was tested, and the “% Inhibition” value was 59% and the Z score was 0.06. With `C[C@@]1(C(=O)NC2CCCCCCC2)Cn2c(ccc2-c2ccccc2)C(=O)N1Cc1ccco1` the “% Inhibition” value was 7% and the Z score was -0.83. In the case of `CCCCN1C(=O)c2ccccc2N2C(=O)CC[C@@]12C(=O)Nc1nccs1`, the “% Inhibition” value is reported as 25% and the Z score is reported as -2.95.
